Source: PubChem BioAssay (Tox21)
Several values for one entry are separate records, joined by “and”; a condition that tells them apart may be missing. Equal entries are not always repeated. Results filed as inconclusive are left out. Activity calls are given as the source filed them. Calls follow the shape of the dose curve; as a rule, active = well fitted curve in the direction sought with a large enough effect in the repeat runs; inconclusive = weak or mixed curves; inactive = no such curve, though single readings can be large; an effect the other way counts as inactive or inconclusive.

Legend:
[1] = Human pregnane X receptor (PXR) small molecule agonists, qHTS cell viability counter screen (AID 1346977); also: nearly all actives have a fitted effect of over 50% in size
Outline: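 Fluorescence read-out (CellTiter-Fluor) of viability in PXR-Luc HepG2 cells, multiplexed with the luciferase agonist read. Compounds in DMSO added after 5hr plating; 24hr total exposure at 37C, 5% CO2.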

[2] = Caspase-3/7 induction in HepG2 cells by small molecules, qHTS assay (AID 1346978); also: nearly all actives have a fitted effect of over 15% in size
Outline: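 Wild-type HepG2 cells (2,000/well) were settled 5 h at 37 C, 5% CO2, then exposed to compounds in DMSO for 17 h. Caspase-3/7 activity was read by luminescence 30 min after adding Caspase-Glo 3/7 reagent at room temperature.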

[3] = Caspase-3/7 induction in CHO-K1 cells by small molecules, qHTS cell viability counter screen (AID 1346979); also: nearly all actives have a fitted effect of over 35% in size; also: potency is read from the fitted curve at half-maximal effect
Outline: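 CHO-K1 wt, 1,500 cells/well; 5hr pre-incubation 37C/5% CO2; compound pin transfer (DMSO); 16hr exposure; CellTiter-Fluor added, 1hr, fluorescence read.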

[4] = Caspase-3/7 induction in CHO-K1 cells by small molecules, qHTS assay (AID 1346980); also: nearly all actives have a fitted effect of over 15% in size
Outline: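 Wild-type cells were seeded at 1,500 per well and settled 5 hr at 37 C, 5% CO2, then exposed to DMSO-dissolved compounds for 17 hr. Caspase-Glo 3/7 reagent was added, and luminescence was read after 30min at room temperature.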

[5] = Caspase-3/7 induction in HepG2 cells by small molecules, qHTS cell viability counter screen (AID 1346981); also: series mostly up to about 92 µM; nearly all actives have a fitted effect of over 30% in size
Outline: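 After a 5-hr attachment period at 37 C and 5% CO2, wild-type HepG2 cells received compounds in DMSO. Sixteen hours later CellTiter-Fluor was dispensed and the fluorescent signal quantified after a further hour.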

[6] = target: Nuclear receptor subfamily 1 group I member 2 (Homo sapiens) (UniProt O75469); assay: Human pregnane X receptor (PXR) small molecule agonists, qHTS assay (AID 1346982); also: nearly all actives have a fitted effect of over 35% in size; also: potency is read from the fitted curve at half-maximal effect
Chain of Nuclear receptor subfamily 1 group I member 2 (Homo sapiens) (O75469 whole entry, looked up): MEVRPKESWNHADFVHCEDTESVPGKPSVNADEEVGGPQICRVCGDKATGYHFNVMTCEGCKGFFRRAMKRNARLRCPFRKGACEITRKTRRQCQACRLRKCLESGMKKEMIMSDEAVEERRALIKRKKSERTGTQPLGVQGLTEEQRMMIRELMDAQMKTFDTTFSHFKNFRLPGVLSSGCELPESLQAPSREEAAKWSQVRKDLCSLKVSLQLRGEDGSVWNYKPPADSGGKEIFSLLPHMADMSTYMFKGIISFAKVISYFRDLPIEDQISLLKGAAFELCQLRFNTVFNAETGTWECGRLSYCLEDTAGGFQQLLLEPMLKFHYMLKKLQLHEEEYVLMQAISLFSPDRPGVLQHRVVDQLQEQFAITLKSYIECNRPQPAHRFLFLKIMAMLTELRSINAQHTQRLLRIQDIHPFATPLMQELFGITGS
Outline: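 Tox21 qHTS; PXR-Luc HepG2; compounds pinned from DMSO; 24 hr, 37 C; ONE-Glo luciferase detection, 30 min room temperature.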

[7] = target: Nuclear receptor subfamily 1 group I member 2 (Rattus norvegicus) (UniProt Q9R1A7); assay: Rat pregnane X receptor (rPXR) activation by small molecules, qHTS assay (AID 1346983); conditions: rPXR luciferase reporter cells, One-Glo luminescence, 24 h; max activation: hits give high values; also: nearly all actives have a fitted effect of over 20% in size; also: potency is read from the fitted curve at half-maximal effect
Chain of Nuclear receptor subfamily 1 group I member 2 (Rattus norvegicus) (Q9R1A7 whole entry, looked up): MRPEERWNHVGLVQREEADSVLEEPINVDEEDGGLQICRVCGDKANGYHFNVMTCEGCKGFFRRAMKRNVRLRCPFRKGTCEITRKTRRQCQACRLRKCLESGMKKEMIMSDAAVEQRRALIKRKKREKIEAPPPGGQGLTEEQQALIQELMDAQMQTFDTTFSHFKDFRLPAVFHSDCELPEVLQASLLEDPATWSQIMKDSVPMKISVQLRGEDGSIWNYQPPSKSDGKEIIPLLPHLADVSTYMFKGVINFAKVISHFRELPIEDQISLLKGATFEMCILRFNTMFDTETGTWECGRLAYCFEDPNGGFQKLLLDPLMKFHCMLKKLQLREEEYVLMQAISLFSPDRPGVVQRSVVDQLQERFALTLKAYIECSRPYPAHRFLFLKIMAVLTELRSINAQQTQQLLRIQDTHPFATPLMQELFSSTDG
Outline: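 Cell-based rPXR luciferase reporter assay, 2,000 cells per well, rested 5hr at 37 C before compound addition in DMSO, then 24 hr at 37 C. One-Glo reagent was added and luminescence read after 30 min at room temperature.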

[8] = target: Nuclear receptor subfamily 1 group I member 2 (Homo sapiens) (UniProt O75469); assay: CYP3A4 induction through human pregnane X receptor (PXR) by small molecules, qHTS assay (AID 1346984); also: nearly all actives have a fitted effect of over 40% in size; also: potency is read from the fitted curve at half-maximal effect
Outline: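 Cells (DPX-2; HepG2 with PXR element plus CYP3A4-promoter luciferase) settled 5hr, then were treated 24hr at 37C. A 3hr, 3uM-final Luciferin-IPA step preceded luminescence measurement with One-Glo.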

[9] = target: Nuclear receptor subfamily 1 group I member 2 (Homo sapiens) (UniProt O75469); assay: Human pregnane X receptor (PXR) activation by small molecules, qHTS assay (AID 1346985); also: nearly all actives have a fitted effect of over 40% in size; also: potency is read from the fitted curve at half-maximal effect
Outline: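 DPX-2 cells (HepG2 co-transfected with a PXR response element and a CYP3A4-promoter luciferase construct) were seeded at 2,000 per well, rested 5 hr at 37C, then exposed to DMSO-dissolved compounds for 24 hr. Activation was read as luciferase luminescence.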

[10] = target: Cytochrome P450 2D6 (Homo sapiens) (UniProt P10635); assay: Cytochrome P450 Family 2 Subfamily D Member 6 (CYP2D6) small molecule antagonists: luciferase reporter qHTS assay (AID 1671196); also: series mostly up to about 120 µM; nearly all actives have a fitted effect of over 50% in size
Chain of Cytochrome P450 2D6 (Homo sapiens) (P10635 whole entry, looked up): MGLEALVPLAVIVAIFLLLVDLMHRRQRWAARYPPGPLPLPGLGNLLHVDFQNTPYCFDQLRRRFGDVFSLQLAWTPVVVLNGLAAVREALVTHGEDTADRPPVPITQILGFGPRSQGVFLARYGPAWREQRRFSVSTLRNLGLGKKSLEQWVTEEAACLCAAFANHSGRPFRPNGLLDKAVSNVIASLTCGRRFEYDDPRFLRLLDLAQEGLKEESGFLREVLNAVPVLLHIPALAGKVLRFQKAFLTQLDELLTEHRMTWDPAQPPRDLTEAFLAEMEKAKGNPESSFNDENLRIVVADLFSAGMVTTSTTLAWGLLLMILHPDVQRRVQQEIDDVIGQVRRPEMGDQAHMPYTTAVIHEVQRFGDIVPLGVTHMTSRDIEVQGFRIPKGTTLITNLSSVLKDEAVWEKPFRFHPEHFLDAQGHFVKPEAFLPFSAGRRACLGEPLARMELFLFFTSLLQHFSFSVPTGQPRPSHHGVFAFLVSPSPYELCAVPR
Outline: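 Room-temperature luminescent CYP2D6 activity assay: compound preincubated 10 min with enzyme–substrate mix, NADPH-initiated reaction 1 h, detection reagent 20 min before reading.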
% is scaled to controls: 0 for no effect and ±100 for the full control effect.

C=C[Si](OC(C)=O)(OC(C)=O)OC(C)=O
inactive: Potency [1] | outcome [2] | Potency [3] | outcome [4] | Potency [5] | Potency [6]

O=C(O)CCCC[P+](c1ccccc1)(c1ccccc1)c1ccccc1
inactive: Potency [1] | outcome [2] | Potency [3] | outcome [4] | Potency [5] | Potency [6]

C[N+]12CCC(CC1)C(OC(=O)C(O)(c1ccccc1)c1ccccc1)C2 (stereo not given)
inactive: Potency [1] | outcome [2] | Potency [3] | outcome [4] | Potency [5] | Potency [6] | max activation [7] -2.26% | Potency [8] | Potency [9]

CC(C)C[C@@H](N)C(=O)O
inactive: activity change, negative = cytotoxicity [1] 28.2% [at 19 µM] | caspase activation [2] -0.781% [at 19 µM] | activity change, negative = cytotoxicity [3] -2.25% [at 19 µM] | caspase-3/7 activation [4] -0.0944% [at 19 µM] | activity change, negative = cytotoxicity [5] 1.16% [at 19 µM]

N[C@@H](CCC(=O)O)C(=O)O
inactive: Potency [1] | outcome [2] | Potency [3] | outcome [4] | Potency [5] | Potency [6]

O=C(O)c1cc(C(=O)O)cc(C(=O)O)c1
inactive: Potency [1] | outcome [2] | Potency [3] | outcome [4] | Potency [5] | Potency [6]

CCOCC(C)O (stereo not given)
inactive: Potency [1] | outcome [2] | Potency [3] | outcome [4] | Potency [5]

CCCCCCCC1CCCC1=O (stereo not given)
inactive: Potency [1] | outcome [2] | Potency [3] | outcome [4] | Potency [5]

C=COC(=O)C(C)(CC)CCC(C)C (stereo not given)
inactive: Potency [1] | outcome [2] | Potency [3] | outcome [4] | Potency [5] | Potency [6]

CC(C)(C#N)Nc1nc(Cl)nc(NC2CC2)n1
inactive: Potency [1] | outcome [2] | Potency [3] | outcome [4] | Potency [5]

C1CCC2=NCCCN2CC1
inactive: Potency [1] | outcome [2] | Potency [3] | outcome [4] | Potency [5]

Nc1ccccn1
inactive: Potency [1] | outcome [2] | Potency [3] | outcome [4] | Potency [5]

COC(=O)C1=C(C)NC(C)=C(C(=O)OC(C)C)C1c1cccc2nonc12 (stereo not given)
inactive: Potency [1] | outcome [2] | outcome [4] | Potency [5] | Potency [8]
active: Potency [3] 26.6 µM | Potency [6] 1.33 µM | Potency [7] 10 µM | Potency [9] 0.891 µM

CN(C)CCCCCCN(C)C
inactive: Potency [1] | outcome [2] | Potency [3] | outcome [4] | Potency [5]

CC(N)C12CC3CC(CC(C3)C1)C2 (stereo not given)
inactive: Potency [1] | outcome [2] | Potency [3] | outcome [4] | Potency [5] | Potency [6] | max activation [7] 8.41% | Potency [8] | Potency [9]

O=Cc1cccc(Br)c1
inactive: Potency [1] | outcome [2] | Potency [3] | outcome [4] | Potency [5] | Potency [6]

O=C(O)CC(C(=O)O)S(=O)(=O)O (stereo not given)
inactive: Potency [1] | outcome [2] | Potency [3] | outcome [4] | Potency [5] | Potency [6]

C[C@@H]1C[C@H]2[C@@H]3C[C@H](F)C4=CC(=O)C(Cl)=C[C@]4(C)[C@@]3(F)[C@@H](O)C[C@]2(C)[C@@]1(O)C(=O)CO
inactive: Potency [1] | outcome [2] | Potency [3] | outcome [4] | Potency [5]
active: Potency [6] 2.11 µM | Potency [7] 0.1 µM | Potency [8] 12.6 µM

NO
inactive: Potency [1] | outcome [2] | Potency [3] | outcome [4] | Potency [5]

NC(=O)NC1N=C([O][Al])NC1=O (stereo not given)
inactive: Potency [1] | outcome [2] | Potency [3] | outcome [4] | Potency [5]

C=C(C)C(=O)OCC1CCCO1 (stereo not given)
inactive: Potency [1] | outcome [2] | Potency [3] | outcome [4] | Potency [5]

CN1[C@@H]2CC[C@H]1CC(OC(=O)C(O)c1ccccc1)C2 (stereo not given in full)
inactive: Potency [1] | outcome [2] | Potency [3] | outcome [4] | Potency [5] | Potency [6] | max activation [7] 2.11% and -0.222% | Potency [8] | Potency [9] | Potency [10]

C=CC(=O)OCCCl
inactive: Potency [1] | outcome [2] | Potency [3] | outcome [4] | Potency [5] | Potency [6]

COc1cc(C(=O)OC(COCCC(C)C)CN2CCOCC2)cc(OC)c1OC (stereo not given)
inactive: Potency [1] | outcome [2] | Potency [3] | outcome [4] | Potency [5]

Nc1ccncc1N
inactive: Potency [1] | outcome [2] | Potency [3] | outcome [4] | Potency [5] | Potency [6] | max activation [7] -0.418% | Potency [8] | Potency [9] | Potency [10]

CCN(Cc1ccccc1)c1ccccc1
inactive: Potency [1] | outcome [2] | Potency [3] | outcome [4] | Potency [5]

CCCC(=O)O[C@]1(C(=O)CC)CC[C@H]2[C@@H]3CCC4=CC(=O)CC[C@]4(C)[C@H]3[C@@H](O)C[C@@]21C
inactive: Potency [1] | outcome [2] | Potency [3] | outcome [4] | Potency [5]
active: Potency [6] 3.76 µM

Cc1cccc(C)c1NC(=O)CC12CCCN1CCC2
inactive: Potency [1] | outcome [2] | Potency [3] | outcome [4] | Potency [5] | Potency [6] | max activation [7] 6.3% | Potency [8] | Potency [9]

CC(C)(C)OC(=O)c1cccc(N)c1
active: Potency [6] 28 µM
inactive: Potency [1] | outcome [2] | Potency [3] | outcome [4] | Potency [5]

CC(C)NNC(=O)c1ccncc1
inactive: Potency [1] | outcome [2] | Potency [3] | outcome [4] | Potency [5] | Potency [6] | max activation [7] -0.682% | Potency [8] | Potency [9]

CCOc1ccccc1OCC
inactive: Potency [1] | outcome [2] | Potency [3] | outcome [4] | Potency [5] | Potency [6]

CC(C)C(=O)OC(=O)C(C)C
inactive: Potency [1] | outcome [2] | Potency [3] | outcome [4] | Potency [5] | Potency [6]

C=CCCCCCCCCC(=O)OCC
inactive: Potency [1] | outcome [2] | Potency [3] | outcome [4] | Potency [5]
